# MBD2 inh – inhibitors of MBD2 binding to methylated DNA, primary screen, biochemical, TR-FRET, DNA-binding domain, human | Methyl-CpG-binding domain protein 2 (Homo sapiens), Q9UBB5 | MBD2 binding to methylated oligonucleotide | inhibition, % at 4.4 µM | actives 0.31% (n = 370,000); in the data active means inhibition above about 13%
# Neddylation inh – inhibitors of cullin neddylation, primary screen, biochemical, TR-FRET, uHTS, NAE and Ubc12; calls only at 25 µM; actives 0.58% (n = 360,000); in the data active means inhibition above about 36%
# UBC13 polyUb – UBC13 polyubiquitin chain formation inhibitors, primary screen, biochemical, TR-FRET, uHTS; Ubiquitin-conjugating enzyme E2 N (Homo sapiens), P61088; inhibition, % at 20 µM; actives 0.47% (n = 330,000); AID 485273, 2010; in the data active means inhibition above about 45%, passing the limit was not always enough
# UHRF1 binding – UHRF1 methylated DNA binding inhibitors, primary screen, counter-screen for MBD2 inhibitor project, biochemical, TR-FRET, human UHRF1, single concentration. E3 ubiquitin-protein ligase UHRF1 (Homo sapiens), Q96T88. UHRF1 binding to methylated oligo. inhibition, % at 4.4 µM. actives 0.75% (n = 370,000); in the data active means inhibition above about 21%;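 further: UHRF1 SRA domain binding a hemimethylated CpG hairpin DNA probe; 0% = median of test compound wells and 100% = reference inhibitor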
# * hit, by the source's call; i = inactive; / = no result shown; + = active, no number. This is a sample that favours compounds with a hit; in the whole collection about 1.8% have one here.
SMILES,MBD2 inh,Neddylation inh,UBC13 polyUb,UHRF1 binding
COC(=O)c1ccc(NC(=O)CN(Cc2ccc(Cl)cc2)S(C)(=O)=O)cc1,3.7,i,11.5,-0.6
Cc1nc([N+](=O)[O-])c(Br)n1CC(=O)c1ccc2ccccc2c1,-8.0,i,-15.5,-1.9
C#CCOCCOCCOCCNc1nc(N2CCN(C(=O)Cn3cc(CC(C)O)nn3)CC2)nc(N2CCN(C(=O)[C@H](CCCCN)n3cc(CC(C)O)nn3)CC2)n1 (some centres undefined),4.1,i,/,8.8
Cc1cccc(C)c1-n1nnnc1-c1nc2ccccc2[nH]c1=O,2.8,i,/,1.2
CCN(CC)CCNC(=O)c1cc2c(=O)n(C)c3ccccc3c2n1C,-2.5,+,47.6*,11.1
CCn1cc(C(=O)O)c(=O)c2cc(F)c(N3CCN(C(=S)NC(=O)c4ccccc4F)CC3)cc21,4.4,i,24.0,1.2
COCn1cnc(-c2ccccc2)c1-c1ccccc1,5.2,i,4.5,0.2
c1ccc2c(c1)ccc1ccccc12,-3.8,i,12.1,-2.0
c1ccc(CSc2ncnc3ccccc23)cc1,-1.0,i,24.5,-0.8
CC(C)(C)CC(C)(C)NCC(=O)Nc1c2c(nc3ccccc13)CCC2,4.5,i,2.6,27.3*
CCOc1cc(/C=N/NC(=O)c2cc3c(ccc4ccccc43)o2)ccc1O,-6.8,/,0.1,-3.8
O=C(O)CNS(=O)(=O)c1ccc2c(c1)CCCC2,-1.1,i,-4.3,1.0
CC(C)c1ccc(/C=C2\C(=O)N(CCN3CCOCC3)C(=S)N2C)cc1,-2.6,i,1.5,21.7*
O=C(C[C@@H]1C[C@@H]2c3cc(NS(=O)(=O)c4ccc(F)cc4)ccc3O[C@@H]2[C@H](CO)O1)NCc1ccc(Oc2ccccc2)cc1,10.4,i,/,23.4*
COc1ccccc1CNC(=O)CSc1ncc(C(=O)Nc2ccccc2)c(=O)n1C,3.2,i,65.0*,2.0
COc1ccc(-c2[nH]ncc2CN(C)CCN2CCOCC2)cc1F,10.8,i,-3.4,21.6*
CCOC(=O)C1(C)CCCN(C(=O)c2ccccc2OC(F)(F)F)C1 (centres undefined),1.4,i,/,1.1
CC(=O)N=C1SC2CS(=O)(=O)CC2N1c1c(Cl)cccc1Cl (centres undefined),-1.8,i,4.1,23.8*
CC(=O)c1cccc(NC(=O)CSc2ncc(C(=O)Nc3ccccc3)c(=O)n2C)c1,5.7,i,72.6*,-1.5
COc1ccc(NC(=O)CN2CCN(c3ccccc3C)CC2)cc1,0.4,i,-1.1,79.2*
COc1cc2c(ccc3cc(OC)c(OC)c(O)c32)cc1O,26.9*,i,-59.9,52.5*
COc1cccc(C#Cc2ccc3c(c2)O[C@H](CN(C)S(=O)(=O)c2ccccc2F)[C@H](C)CN([C@H](C)CO)S3(=O)=O)c1,-5.1,i,/,20.7*
COc1ccc(-c2ccc3c(N)c(C(=O)NC(C)C)sc3n2)cc1OC,1.6,+,1.9,12.8
O=C(N/N=C/c1cccs1)c1ccccn1,-0.4,i,-12.9,-4.7
COc1ccc(NC(C)=O)cc1NC(=O)CSc1nnc(-c2ccncc2)n1C,2.7,i,4.8,3.0
SMILES,MBD2 inh,Neddylation inh,UBC13 polyUb,UHRF1 binding
CC(Cl)C(=O)Nc1cc(C(C)(C)C)nn1-c1ccccc1 (centres undefined),1.4,i,14.2,0.2
CC(C)NC(=O)N(C)C[C@H]1OCCCC[C@H](C)Oc2ccc(NS(=O)(=O)c3ccccc3)cc2C(=O)N([C@H](C)CO)C[C@H]1C,7.0,i,/,22.2*
COCCNC(=O)c1cc2c(=O)[nH]c3ccccc3c2s1,-3.5,+,22.6,-1.0
COc1ccc(S[C@]2(C(=O)N(C)C)CC(=O)N(C(=O)Nc3ccc(C)c(Cl)c3)[C@@H]2c2ccc(OC)cc2)cc1,2.2,/,/,-0.1
N#CC1=C(N)Oc2cc(O)ccc2C1c1ccncc1 (centres undefined),-11.3,i,-4.8,-4.8
CCCCCCCCCCCCCCCC[n+]1cccc2ccccc21,-1.3,i,102.1*,-0.8
CSc1cccc(NC(=O)CN(C)S(=O)(=O)c2ccc(F)cc2)c1,1.7,i,7.8,-0.8
Nc1nc(Br)c2c(F)cccc2c1-c1ccccc1,-4.0,i,11.9,5.0
CC(C)C[C@@H](CN1CCC[C@@H]1CN1C(=O)C(=O)NC[C@@H]1Cc1ccccc1)N1C[C@H](Cc2ccccc2)N(CC2CCCCC2)C(=O)C1=O,4.2,i,/,54.3*
Cc1cc(C)n2nc(C(=O)OCC(=O)c3ccccc3)nc2n1,2.9,i,40.6,1.0
COC(=O)c1ccc(COc2ccc(C)c(C)c2)o1,1.9,i,5.9,-2.4
O=C1NC(=S)S/C1=C\c1cc2ccccc2nc1N1CCCCC1,3.6,i,-22.5,78.4*
O=c1[nH]cc(N=Cc2cc(Cl)cc(Cl)c2O)c(=O)[nH]1,0.4,+,-17.1,-5.8
CCOc1ccc(NC(=O)CN(C)c2ccc(S(=O)(=O)N3CCOCC3)cn2)cc1OCC,-2.6,i,11.0,41.3*
CCn1cc(CCC(=O)NCc2ccccc2OC)c2ccccc21,3.6,i,8.7,21.8*
O=C(O)CCCC(=O)Nc1ccc(N2CCCC2)cc1,-1.8,i,-21.0,21.0*
C/C(=N\NC(=O)CN1CCCCC1)c1cccc([N+](=O)[O-])c1,-0.3,i,0.2,25.4*
Cc1cccn2c(=O)c3cc(C(=O)NCC4CCCO4)c(=N)n(CCc4ccccc4)c3nc12 (centres undefined),-11.9,/,3.6,-10.4
Cc1ccc(S(=O)(=O)Nc2cccc(CP(=O)(c3ccccc3)c3ccccc3)c2)cc1,1.4,i,-14.9,2.8
COc1ccccc1NS(=O)(=O)c1ccc(C)c(C(=O)NCc2cccnc2)c1,-8.4,i,-5.1,-1.9
CC(C)COc1ccc(C(=S)N2CCCC2)cc1,0.6,i,-1.5,-1.3
N/C(=N\OC(=O)C(c1ccccc1)c1ccccc1)c1ccncc1,-3.5,i,15.0,3.4
Cc1cc(C)n(-c2ccc(F)cc2)c(=O)c1C(=O)O,10.7,i,7.9,23.0*
OCC(Cc1ccccc1)Nc1c2ccccc2nc2ccccc12 (centres undefined),-1.9,+,6.2,-10.1
COC(=O)CNC(=O)COC(=O)c1cc(Cl)cc(Cl)c1N,-0.8,/,7.8,-3.3
COc1cc(NC(=O)C2CCCN(S(=O)(=O)c3ccc(C)cc3)C2)cc(OC)c1 (centres undefined),1.0,/,/,-3.3
Cc1ccc2nc(NCc3ccccc3)c(C=NCc3ccccc3)c(=O)n2c1,4.3,i,7.6,1.1

# Source: PubChem
